Sampled rows, rich in hits. Any-hit rate of the full collection: about 4.1%.
aSyn 5UTR inh: MLPCN primary screen, SNCA 5' untranslated region; actives 0.82% (n = 300,000); AID 1813; inhibition, % (tested at 7.5 µM); alpha-synuclein 5'UTR reporter, inhibitor activity; in the data active means inhibition above about 60%;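 further: H4 neuroglioblastoma cells stably carrying SNCA 5'UTR luciferase fusion; 0% = DMSO wells and 100% = positive control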
Gli-Sufu block: Gli-Sufu pathway antagonism | Sufu-KO-LIGHT fibroblasts, Gli luciferase reporter luminescence | inhibition, % at 5 µM | actives 0.74% (n = 340,000);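 active means inhibition above about 55%, limit read from the data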;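 further: 0% = DMSO-treated cells and 100% = wells with medium but no cells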
697 NFkB inh: inhibitors of the PMA/ionomycin-induced NF-kB reporter in 697 B cells. 697 B-cell NF-kB luciferase reporter, 16 h. inhibition, % at 4 µM. actives 0.33% (n = 330,000); in the data active means inhibition above about 35%
Mdm2-MdmX inh: human Mdm2/MdmX binding inhibition | O15151+Q00987 | SaOS-2 split-luciferase Mdm2/MdmX complementation, luminescence | inhibition, % at 8 µM | actives 3% (n = 330,000);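 active means inhibition of at least 50% at 8 µM in the primary screen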
Target sequence (O15151 whole entry, looked up): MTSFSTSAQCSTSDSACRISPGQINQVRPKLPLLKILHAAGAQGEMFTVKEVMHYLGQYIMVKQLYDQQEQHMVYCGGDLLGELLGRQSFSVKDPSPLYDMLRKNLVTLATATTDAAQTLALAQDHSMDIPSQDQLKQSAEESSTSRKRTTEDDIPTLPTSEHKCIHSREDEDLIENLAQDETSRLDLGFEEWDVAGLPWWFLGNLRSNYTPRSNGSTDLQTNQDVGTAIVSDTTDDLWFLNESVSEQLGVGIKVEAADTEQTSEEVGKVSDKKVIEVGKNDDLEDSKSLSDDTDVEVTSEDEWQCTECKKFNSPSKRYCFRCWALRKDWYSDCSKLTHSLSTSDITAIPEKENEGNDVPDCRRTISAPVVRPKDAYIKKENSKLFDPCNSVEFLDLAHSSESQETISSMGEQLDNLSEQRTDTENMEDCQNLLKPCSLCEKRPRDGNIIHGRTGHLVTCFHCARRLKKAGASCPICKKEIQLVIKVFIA
Target sequence (Q00987 whole entry, looked up): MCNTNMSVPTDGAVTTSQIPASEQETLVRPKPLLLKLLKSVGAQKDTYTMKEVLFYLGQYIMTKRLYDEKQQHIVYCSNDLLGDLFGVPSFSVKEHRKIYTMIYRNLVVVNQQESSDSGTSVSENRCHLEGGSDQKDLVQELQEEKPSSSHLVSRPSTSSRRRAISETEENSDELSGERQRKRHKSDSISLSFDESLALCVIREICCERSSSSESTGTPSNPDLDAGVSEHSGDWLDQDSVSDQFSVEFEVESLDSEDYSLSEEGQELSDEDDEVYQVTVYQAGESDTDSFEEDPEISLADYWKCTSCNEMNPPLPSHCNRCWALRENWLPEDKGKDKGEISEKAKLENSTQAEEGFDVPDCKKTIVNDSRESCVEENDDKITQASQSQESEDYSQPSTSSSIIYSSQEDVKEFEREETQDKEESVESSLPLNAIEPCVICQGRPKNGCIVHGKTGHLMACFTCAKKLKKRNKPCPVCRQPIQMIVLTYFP
KLF5 inh: inhibitors of KLF5 expression | DLD-1 KLF5 promoter-luciferase reporter, luminescence | inhibition, % at 5 µM | actives 0.23% (n = 290,000);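 active means inhibition above a per-plate limit of that plate's mean compound inhibition plus 3 SD, cut at about 60% in these data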;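 further: 0% = DMSO wells and 100% = LY294002 at 200 µM; higher means less KLF5 promoter-driven luciferase light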
Jurkat NFkB inh: lowers PMA/ionomycin-induced NF-kB signal in Jurkat cells | PMA/ionomycin-induced NF-kB luciferase reporter, luminescence | actives 0.53% (n = 330,000) | inhibition, % at 4 µM; in the data active means inhibition above about 50%
697 NFkB conf: inhibitors of the PMA/ionomycin-induced NF-kB reporter in 697 B cells, retest; shares compounds with 697 NFkB inh; 697 B-cell NF-kB luciferase, 16 h; inhibition, % at 4 µM; actives 35% (n = 2,000); AID 449746; in the data active means inhibition mostly above about 28%, no sharp cut-off; inactive means mostly below about 22%
Mdm2 MdmX conf: confirmation of human Mdm2/MdmX interaction inhibitors. shares compounds with Mdm2-MdmX inh. Mdm2-MdmX binding, luminescent assay. inhibition, % at 8 µM. actives 55% (n = 10,000). AID 489028; in the data active means inhibition above about 40%
Full FLuc ctr: counter-screen for Mdm2/MdmX inhibitors: full-length luciferase; shares compounds with Mdm2-MdmX inh; SaOS-2 full-length luciferase counterscreen, luminescence; inhibition, % at 8 µM; actives 77% (n = 6,200); AID 504607;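 active means mean inhibition at 8 µM reaching about 37%, which flags the compound as non-specific, limit read from the data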;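 further: p53-null SaOS-2 cells with luciferase driven by a doxycycline-inducible promoter; compound on cells about two nights before reading with doxycycline added after day one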
Gli antag conf: confirmation of Gli-SUFU pathway antagonists. shares compounds with Gli-Sufu block. Sufu-KO-LIGHT cells, Gli luciferase reporter, luminescence. inhibition, % at 5 µM. actives 40% (n = 2,500). AID 602428;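 active means mean inhibition at 5 µM reaching about 45%, limit read from the data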;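 further: plate controls were DMSO-treated cells for no effect and wells lacking cells for full effect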
Gli cytotox: cytotoxic in Gli-SUFU antagonist counter-screen | shares compounds with Gli-Sufu block | Sufu-KO-LIGHT cells cytotoxicity, ATP luminescence | cytotoxicity, % at 5 µM | actives 32% (n = 2,500) | AID 651994;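 active means mean cytotoxicity at 5 µM above about 25%, limit read from the data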;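 further: cells exposed to compound overnight for roughly 16 to 18 hours; plate controls were DMSO wells with cells for no effect and medium without cells for full effect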
Wnt3a counter: counter-screen for Gli-SUFU antagonists: Wnt3a reporter inhibition; inhibition, % at 6.25 µM; Wnt-LIGHT cells, Wnt3a-driven luciferase reporter, luminescence; shares compounds with Gli-Sufu block; AID 651995; actives 20% (n = 2,500);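 active means mean inhibition above about 25%, limit read from the data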
Numbers without * were called inactive; i = inactive; nt = no result given.

SMILES	aSyn 5UTR inh	Gli-Sufu block	697 NFkB inh	Mdm2-MdmX inh	KLF5 inh	Jurkat NFkB inh	697 NFkB conf	Gli antag conf	Gli cytotox	Wnt3a counter	others
COc1ccc(OC)c(NC(=O)c2nc(S(=O)(=O)Cc3ccccc3)ncc2Cl)c1	99.5*	33.8	-441.1	100.2*	44.8	49.3	-203.1	nt	nt	nt	Mdm2 MdmX conf=93.1*;Full FLuc ctr=51.5*
CN(C(=O)c1cccc(NC(=O)Cc2ccc(NC(=O)C3CCCN(C(=O)C4CCCCC4)C3)cc2)c1)C1CCC1 (stereo not given)	nt	-5.2	nt	nt	nt	nt	nt	nt	nt	nt
CNC(=O)CSc1nc2nn(-c3ccccc3)c(=O)c-2c2n1CCCCC2	-3.6	55.7*	35.4*	25.3	21.9	-0.6	37.7*	23.4	6.5	-28.0
COc1cc(OC)cc(C(=O)N[C@H](C(=O)OCC(=O)Nc2cccnc2Cl)C(C)C)c1	nt	-6.8	9.0	-15.9	nt	5.9	nt	nt	nt	nt
O=S(=O)(c1ccc2c(c1)C(=NO)c1cc(S(=O)(=O)N3CCCCC3)ccc1-2)N1CCCCC1	96.5*	95.0*	103.8*	94.9*	-6.0	25.4	-32.8	93.3*	71.1*	104.4*	Mdm2 MdmX conf=99.2*;Full FLuc ctr=1.6
CCOc1ccc(-c2c[n+]3c(n2-c2ccccc2)CCCCC3)cc1	19.1	87.8*	59.8*	29.8	-45.3	46.9	53.8*	87.8*	39.3*	20.5
C=CCNc1nc(C(=O)OC(C)C(=O)c2ccc(C)cc2)cs1 (stereo not given)	nt	-5.0	-23.5	4.6	nt	14.0	nt	nt	nt	nt
COc1ccc(-c2n(Cc3ccccc3)c3ccccc3[n+]2Cc2ccccc2)cc1	55.0	72.0*	41.3*	89.4*	8.8	45.4	33.3*	76.8*	32.9*	-24.1	Mdm2 MdmX conf=89.2*;Full FLuc ctr=21.1
Cc1cc2oc3ccc(NCCCN4CCOCC4)cc3c(=O)c2cc1C	-96.7	1.5	-78.2	-25.7	nt	-93.8	nt	nt	nt	nt
CCOc1ccc(N=C(NN)c2ccc3ccccc3n2)cc1	4.3	63.8*	-251.8	-7.9	-30.0	13.3	-42.7	73.2*	13.5	81.3*
Cc1ccc(Nc2nc(N3CCOCC3)nc(N3CCOCC3)n2)cc1C	-1.4	56.5*	54.9*	41.6	-5.9	32.0	46.7*	50.2*	41.3*	-51.3
C(=C\c1nc2ccccc2[nH]1)/c1ccccc1	46.8	-140.5	-442.4	-27.1	-39.8	-104.2	-296.1	nt	nt	nt
O=C(c1ccc(CS(=O)Cc2ccccc2Cl)o1)N1CCN(c2ccccn2)CC1 (stereo not given)	-84.9	5.5	-7.7	5.7	-8.1	-9.0	nt	nt	nt	nt
Cc1nn(C)c(C)c1CN(C)S(=O)(=O)c1ccc2ccccc2c1	nt	74.7*	81.9*	9.3	-23.2	47.1	72.3*	78.2*	28.1*	36.5*
COC(=O)CCN1CCc2cc(N=Nc3ccc([N+](=O)[O-])cc3)ccc21	-95.7	4.7	-281.6	44.8	-33.3	-90.1	-94.7	nt	nt	nt
O=C(NCCN1CCCC1=O)C1CCC(=O)N(CCc2cccc(F)c2)C1 (stereo not given)	5.2	-7.2	13.8	8.2	-19.5	16.5	nt	nt	nt	nt
Cc1ccc(-n2ncc3c(SCc4ccccn4)ncnc32)c(C)c1	-34.9	-2.4	i	84.2*	30.3	-78.0	i	nt	nt	nt	Mdm2 MdmX conf=77.8*;Full FLuc ctr=27.6
COc1ccc(C(=O)C(CN2CCOCC2)c2ccccc2)cc1F (stereo not given)	-108.1	54.9	nt	nt	26.5	nt	nt	17.5	1.0	18.8
O=C(O)CC1(CC(=O)NCc2cc(F)cc3c2OCOC3)CCCCC1	1.3	0.5	5.4	-17.6	-13.1	8.1	nt	nt	nt	nt

Screening results (PubChem BioAssay)
